The source of these data is PubChem BioAssay.

“And” between values parts separate entries of the source, which are not always exact repeats. Equal entries are not always repeated. The source made the active and inactive calls. Cut-off read from the data, not from the text of the source: active = inhibition above about 80%; inactive = the rest.

A short description of one experiment: LFS_MB_P medulloblastoma growth inhibition, cell-based, chromothripsis tumors, cisplatin or BGB combos (AID 1671449).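 Note: cells exposed for 96 hours; 0% = vehicle DMSO and 100% = killing by high DMSO.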 To be noted: LFS_MB_P medulloblastoma cells, measured here: combination with cisplatin, at 5 µM, stronger effect = higher value.
As usually defined, the inhibition is the change of the read-out against control, counted positive when it falls. Regarding `CNNCc1ccc(C(=O)NC(C)C)cc1`, the inhibition is 33.1% and 11.1%.
On to `O=NN(CCCl)C(=O)NC1CCCCC1`, for which the inhibition was -6.56% and -25.7%.
For `O=NN(CCCl)C(=O)NCCCl`, the inhibition is -36.8%.
Still for that read-out and setting: the result for `O=c1c(O)c(-c2ccc(O)c(O)c2)oc2cc(O)cc(O)c12` reads 20.2%; that for `Nc1nc(=S)c2[nH]cnc2[nH]1`, -43.8%; that for `CC(N)C12CC3CC(CC(C3)C1)C2` (stereo not given), -22.9%.
`O=c1oc2c(O)c(O)cc3c(=O)oc4c(O)c(O)cc1c4c23`: the inhibition is -36.9%.

A short description of the next experiment: HDN33 neuroblastoma growth inhibition, cell-based, chromothripsis tumors, cisplatin or BGB combos (AID 1671450).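 Note: cells exposed to compound for four days; 0% = vehicle DMSO and 100% = cell killing by high DMSO.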 To be noted: HDN33 neuroblastoma cells, BGB combo, at 5 µM, stronger effect = higher value.
With `CNNCc1ccc(C(=O)NC(C)C)cc1`, the inhibition was 11.7% and 16.1%.
Turning to `O=NN(CCCl)C(=O)NC1CCCCC1`, the inhibition is -29.5% and -15.3%.
On to `O=NN(CCCl)C(=O)NCCCl`, for which the inhibition was -14.5%.
`O=c1c(O)c(-c2ccc(O)c(O)c2)oc2cc(O)cc(O)c12`: the inhibition is -9.66%.
Take `Nc1nc(=S)c2[nH]cnc2[nH]1`: the inhibition was determined as 73.6%.
Same read-out and setting: then `CC(N)C12CC3CC(CC(C3)C1)C2` (stereo not given), with -28.3%; and `O=c1oc2c(O)c(O)cc3c(=O)oc4c(O)c(O)cc1c4c23`, with -24.4%.

The same experiment, now with this note: HDN33 neuroblastoma cells, at 0.5 µM, stronger effect = higher value.
Take `CNNCc1ccc(C(=O)NC(C)C)cc1`: the inhibition is 10.7% (inactive) and 6.09% (inactive).
On the same count and under the same terms, then `O=NN(CCCl)C(=O)NC1CCCCC1`, with -27.8% (inactive) and -8.82% (inactive); and `O=NN(CCCl)C(=O)NCCCl`, with 6.29% (inactive); and `O=c1c(O)c(-c2ccc(O)c(O)c2)oc2cc(O)cc(O)c12`, with -7.52% (inactive).
`Nc1nc(=S)c2[nH]cnc2[nH]1`: the inhibition was 33.6% (inactive).
On to `CC(N)C12CC3CC(CC(C3)C1)C2` (stereo not given), for which the inhibition is -32.5% (inactive).
Regarding `O=c1oc2c(O)c(O)cc3c(=O)oc4c(O)c(O)cc1c4c23`, the inhibition is -5.05% (inactive).

Staying with this experiment, now noted: HDN33 neuroblastoma cells, cisplatin combo, at 5 µM, stronger effect = higher value.
Regarding `CNNCc1ccc(C(=O)NC(C)C)cc1`, the inhibition is 11.5% and 15.1%.
Same read-out and setting: then `O=NN(CCCl)C(=O)NC1CCCCC1`, with -16% and 13.3%; and `O=NN(CCCl)C(=O)NCCCl`, with -3.04%; and `O=c1c(O)c(-c2ccc(O)c(O)c2)oc2cc(O)cc(O)c12`, with 10.5%.
As for `Nc1nc(=S)c2[nH]cnc2[nH]1`, the inhibition was 70.5%.
`CC(N)C12CC3CC(CC(C3)C1)C2` (stereo not given): the inhibition is -20.2%.
Take `O=c1oc2c(O)c(O)cc3c(=O)oc4c(O)c(O)cc1c4c23`: the inhibition was found to be 3.04%.

Staying with this experiment, now noted: HDN33 neuroblastoma cells, measured here: with BGB IC20 combination, at 0.5 µM, stronger effect = higher value.
For `CNNCc1ccc(C(=O)NC(C)C)cc1`, the inhibition was 8.82% and -6.43%.
As to `O=NN(CCCl)C(=O)NC1CCCCC1`, the inhibition is -31.2% and -14.7%.
The same measure, in the same setting: then `O=NN(CCCl)C(=O)NCCCl`, with 11.2%.
Regarding `O=c1c(O)c(-c2ccc(O)c(O)c2)oc2cc(O)cc(O)c12`, the inhibition is -21.2%.
Consider `Nc1nc(=S)c2[nH]cnc2[nH]1`, for which the inhibition was found to be 23.3%.
Consider `CC(N)C12CC3CC(CC(C3)C1)C2` (stereo not given), for which the inhibition is -33.5%.
Turning to `O=c1oc2c(O)c(O)cc3c(=O)oc4c(O)c(O)cc1c4c23`, the inhibition was -1.3%.
